A selection: hits, their analogues and other compounds. The true share with any hit is near 2.1%.
eIF4H FP inh = human eIF4H binding inhibitors, primary screen, translation initiation inhibitor project, biochemical, uHTS, fluorescence polarization | 0.94% of 290,000 active | AID 2012, 2009 | inhibition, % at 35 µM | eIF4H fluorescence polarization binding assay;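 also: calls also rest on retests at 20 µM and on dose response follow-up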
MLLE-PAM2 inh = inhibitors of PABP1 MLLE–PAM2 peptide binding, primary screen, biochemical, fluorescence polarization, FITC-PAM2, GST-MLLE. Polyadenylate-binding protein 1 (Homo sapiens), P11940. inhibition, % at 20 µM. 0.36% of 360,000 active; in the data active = inhibition above about 35%, passing the limit was not always enough;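 also: plate controls were DMSO wells with GST-MLLE for no effect and wells lacking GST-MLLE protein for full effect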
Target sequence (P11940 whole entry, looked up): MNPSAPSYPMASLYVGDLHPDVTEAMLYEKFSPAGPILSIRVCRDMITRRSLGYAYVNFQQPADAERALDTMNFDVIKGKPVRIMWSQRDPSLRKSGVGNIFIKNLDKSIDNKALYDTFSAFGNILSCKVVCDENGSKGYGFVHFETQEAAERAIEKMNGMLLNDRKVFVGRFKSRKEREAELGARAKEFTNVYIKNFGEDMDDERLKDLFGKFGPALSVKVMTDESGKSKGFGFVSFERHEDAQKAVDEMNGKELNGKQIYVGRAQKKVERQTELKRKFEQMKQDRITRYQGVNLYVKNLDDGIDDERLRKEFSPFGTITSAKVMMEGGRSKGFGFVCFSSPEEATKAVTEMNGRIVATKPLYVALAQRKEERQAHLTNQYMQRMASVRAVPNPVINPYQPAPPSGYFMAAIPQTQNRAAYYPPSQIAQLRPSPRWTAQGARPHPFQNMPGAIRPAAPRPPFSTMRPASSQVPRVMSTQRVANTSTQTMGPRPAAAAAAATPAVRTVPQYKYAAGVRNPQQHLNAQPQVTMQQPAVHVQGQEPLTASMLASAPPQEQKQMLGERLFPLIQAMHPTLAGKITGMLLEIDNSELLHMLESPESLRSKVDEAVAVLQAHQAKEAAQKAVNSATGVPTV
CendR NRP1 mod = modulators of CendR peptide binding to NRP-1, primary screen, biochemical, fluorescence polarization, uHTS; Neuropilin-1 (Homo sapiens), O14786; FAM-RPARPAR peptide binding to NRP-1; inhibition, % at 25 µM; 0.85% of 360,000 active; AID 602438, 2012;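 active = inhibition or corrected inhibition above about 18%, plus a signal ratio from 0.5 to 1.5, limit read from the data, passing the limit was not always enough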
PABP polyA inh = PABP poly(A) RNA binding inhibitors, primary screen, biochemical, fluorescence polarization, uHTS. Polyadenylate-binding protein 1 (Homo sapiens), P11940. inhibition, % at 35 µM. AID 2014, 2009. 1% of 290,000 active;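 also: calls also rest on retests at 20 µM and on dose response follow-up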
Active calls of the source: *; ? = inconclusive; · = no result shown. Unless noted, no rule for the calls is given here.

SMILES	eIF4H FP inh	MLLE-PAM2 inh	CendR NRP1 mod	PABP polyA inh
Cc1n[nH]c(=O)c2c(NC(=O)CSc3c(Cl)cccc3Cl)oc(C)c12	·	43*	-6	·
CCc1ccccc1S(=O)(=O)c1c(C)cc(C)nc1Cl	-1	10	-1	-6
CCN(CC(=O)Nc1c(F)cccc1F)C(=O)Cc1ccc2c(c1)CCC2	·	41*	0	·
CCC1CCCCN1C(=S)Nc1ccc(OC(F)F)cc1 (stereo unspecified)	8	-43	27*	-4
COc1ccccc1C(CNC(=O)c1cc(S(=O)(=O)N2CCOCC2)ccc1C)N1CCCC1 (stereo unspecified)	·	-2	7	·
Cc1ccc(C(=O)COC(=O)CCC(=O)Nc2ccccc2Cl)cc1[N+](=O)[O-]	4.8*	-1	-3	102*
O=C(NC(=S)Nc1cccc2c(O)cccc12)c1ccccc1[N+](=O)[O-]	75*	17	16	34*
COC/C=C/C1=CC2=CC(=O)C(C)(OC(=O)c3cnc4ccccc4n3)C(=O)C2=CN1C1CC1 (stereo unspecified)	·	11	-20	·
Clc1cccc(C2Nc3cccc4cccc(c34)N2)c1Cl	103*	10	-1	70*
COCCN1C=C2C(=O)C(C)(OC(=O)c3cccs3)C(=O)C=C2C=C1CCCC(=O)OC (stereo unspecified)	64	21	3	27
CC(=O)N1CCN(c2ccc(NC(=S)NC(=O)COc3ccc(C(C)(C)C)cc3)cc2)CC1	6	44*	-10	13
C/C(=N\Nc1ncnc2sc(C)c(C)c12)c1ccccn1	?	-8	-15	53*
CC1(C)C(=Cc2ccccc2)C(=O)c2ccccc21	·	-8	-6	·
CCN(CC)C(=O)[C@H]1CC(CC(=O)NCc2ccc(OC)c(OC)c2)C(=O)N2CCc3c([nH]c4ccc(OC)cc34)[C@]12C (stereo partly specified)	·	-3	7	·
Cc1ccc(S(=O)(=O)N2CCCNCC2)cc1	-5	18	4	-5
CCOC(=O)C1(C)CCCN(C(=O)c2ccc(C)c(F)c2)C1 (stereo unspecified)	·	-1	-2	·
CCO[C@H]1OC(C(=O)O)=C[C@@H](C2CC2)[C@@H]1CCCO	6	·	·	12
CC1=C(C(=O)N(C)C)CC(CC(=O)NCCCN(C)C)C(=O)N1CCC1=CCCCC1 (stereo unspecified)	·	-2	-7	·
NC(=O)c1ccc(N2CCC(C(N)=O)CC2)c([N+](=O)[O-])c1	93*	4	11	68*
CCN1C=C(Cc2ccccc2C)C2=C(C1)C(c1ccccc1C)C(C#N)=C(N)O2 (stereo unspecified)	20	-5	-26	52*
O=C(O)C1Nc2c(C(=O)N3CCOCC3)cccc2C2C=CCC12 (stereo unspecified)	99*	31	11	50*
Cc1cc2c(n1-c1ccc(C(=O)O)cc1)CCCCC2	91*	·	·	82*
O=C(NC(=S)Nc1ccccc1N1CCCC1)c1ccco1	?	87	28*	?
COc1cccc(SCc2noc(C(=O)NCC3CC3)c2C(=O)NCC2CC2)c1	·	13	4	·
O=C(Cc1ccccc1)NCC(=O)N1CCN(c2ccc(F)cc2)CC1	·	14	26*	·
SMILES	eIF4H FP inh	MLLE-PAM2 inh	CendR NRP1 mod	PABP polyA inh
CC(=O)Oc1cccc(C(=O)Nc2ccccc2C(=O)N2CCCC2)c1	2	-1	20*	2
CNC(=O)COC(=O)c1c2c(nc3ccccc13)CCC2	66*	-19	5	34
CC1CC1C(=O)OCC(=O)Nc1cccc([N+](=O)[O-])c1 (stereo unspecified)	?	-1	13	56*
O=c1c(-c2c(O)cc(O)c3c(=O)cc(-c4ccc(O)cc4)oc23)c(-c2ccc(O)cc2)oc2cc(O)cc(O)c12	95*	-14	-28	65*
Cc1ccc(-c2nn(-c3ccccc3)cc2NC(=O)CCl)cc1	6	13	-4	15
COC(=O)c1sc2nc(-c3ccco3)ccc2c1N	55*	19	-19	17
O=NN(C(=O)NCc1cccnc1)C1CCCCC1	·	-2	1	·
NNC(=O)c1nc[nH]c1C(=O)Nc1ccccc1[N+](=O)[O-]	55*	6	13	66*
Cc1ccccc1NC(=O)c1ccc2c(c1)CCN2S(C)(=O)=O	-2	9	-1	-3
CC1(OC(=O)c2ccc(Cl)nc2)C(=O)C=C2C=C3CCCN3C=C2C1=O (stereo unspecified)	101*	-3	51*	62*
CN(CC(=O)Nc1ccccc1Cl)C(=O)COC(=O)Cc1ccc(F)cc1	-8	1	0	10

From PubChem BioAssay
